From PubChem BioAssay (NCATS) come the findings set out here.

Inconclusive results are not listed. A call without a number means that no potency is given here. Calls of active or inactive are those of the source. Calls come from the whole dose curve; as a rule, active = well fitted curve in the direction sought with a large enough effect; inconclusive = small, poorly fitted or top-dose-only effect, or another doubt; inactive = no such curve, though single readings can be large; an effect the other way counts as inactive or inconclusive.

One assay can be described thus: qHTS of pediatric cancer cell lines to identify multiple opportunities for drug repurposing: Primary screen for U-2 OS cells (AID 1347096). Note: nearly all actives have a fitted effect of over 50% in size. The note with it: U-2 OS viability, CellTiter-Glo luminescence, 48 h; series mostly up to 46 µM. Put shortly: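 Cells (500-1,000/well) in growth media were settled 5 h at 37 degrees C, then given compounds for 48 h. Viability was read as CellTiter-Glo luminescence. Primary runs used MIPE at 11 points (0.78 nM-46 µM) and NPC at 8 points (0.59 nM-46 µM); follow-ups used 11 points.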
Consider `OCCN1CCN(CCCN2c3ccccc3C=Cc3ccccc32)CC1`, for which the Potency entry is “inactive”.
As to `Cc1cccc(C)c1NC(=O)C(C)N` (configuration not stated), the Potency entry was “inactive”.
Still for that read-out and setting: the result for `CCNC(=O)N1CCN(CCCC(c2ccc(F)cc2)c2ccc(F)cc2)CC1` reads “inactive”; that for `C[C@]12CCC(=O)C=C1CC[C@@H]1[C@@H]2C(=O)C[C@@]2(C)[C@H]1CC[C@]2(O)C(=O)CO`, “inactive”; that for `COc1cc(Cc2cnc(N)nc2N)cc(OC)c1OC`, “inactive”.
In the case of `CN(C)C/C=C(/c1ccc(Br)cc1)c1cccnc1`, the Potency entry is “inactive”.
With `O=C1CC2(CCCC2)CC(=O)N1CCCCN1CCN(c2ncccn2)CC1`, the Potency result is “inactive”.
The same measure, in the same setting: the result for `Cc1nnc(SCC2=C(C(=O)O)N3C(=O)[C@@H](NC(=O)Cn4cnnn4)[C@H]3SC2)s1` reads “inactive”; that for `CN/C(=C\[N+](=O)[O-])NCCSCc1ccc(CN(C)C)o1`, “inactive”.
Consider `CC1=NS(=O)(=O)c2cc(Cl)ccc2N1`, for which the Potency result was “inactive”.
Consider `O=C(O)CCCCCCCC(=O)O`, for which the Potency entry is “inactive”.
The same measure, in the same setting: next, `CCN(CC)CC(=O)Nc1c(C)cccc1C`: “inactive”; `NC1=NCC2c3ccccc3Cc3ccccc3N12` (configuration not stated): “inactive”.
In the case of `Cc1scc2c1N(C(=O)CN1CCN(C)CC1)c1ccccc1NC2=O`, the Potency result was “inactive”.
For the compound `CCCOc1ccccc1-c1nc2n[nH]nc2c(=O)[nH]1`, the Potency result is “inactive”.
Still for that read-out and setting: the result for `CN(C)CCOC(=O)COc1ccc(Cl)cc1` reads “inactive”.

The next assay in a line: qHTS of pediatric cancer cell lines to identify multiple opportunities for drug repurposing: Primary screen for Saos-2 cells (AID 1347097). Note: nearly all actives have a fitted effect of over 40% in size. Note: potency is the fitted concentration of half-maximal effect. To be noted: Saos-2 viability, CellTiter-Glo ATP luminescence, 48 h; series mostly up to 46 µM. The procedure, abridged:
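Viability was measured as metabolically active cells after 48 hours of treatment, read by CellTiter-Glo luminescence. Compounds were tested at multiple final concentrations, giving concentration-response curves.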
For `NC(Cc1ccc(Cl)cc1)C(=O)O` (configuration not stated), the activity change, negative = cytotoxic is 1.27% [at 0.597 µM] (inactive).
In the case of `CCCCCN(CCCCC)C(=O)C(CCC(=O)O)NC(=O)c1ccc(Cl)c(Cl)c1` (configuration not stated), the Potency result is “inactive”.
For `CCO/C([O-])=N/c1c[n+](N2CCOCC2)no1`, the Potency entry is “inactive”.
Take `CCN(CC)CCOCCOC(=O)C1(c2ccccc2)CCCC1`: the Potency entry is “inactive”.
As for `CSc1ccc(C(=O)c2[nH]c(=O)[nH]c2C)cc1`, the Potency result was “inactive”.
On to `CCn1cc(C(=O)O)c(=O)c2cc3c(cc21)OCO3`, for which the Potency result is “inactive”.
In the case of `CC(=O)[C@@]1(O)CC[C@H]2[C@@H]3CCC4=CC(=O)CC[C@]4(C)[C@H]3CC[C@@]21C`, the Potency entry is “inactive”.
Regarding `CN(C)CCN(Cc1cccs1)c1ccccn1`, the Potency result is “inactive”.
On the same count and under the same terms, the result for `CC(C)(C)NCC(O)c1cc(O)cc(O)c1` (configuration not stated) reads “inactive”.
As to `CN(C)C(=O)Oc1cccc([N+](C)(C)C)c1`, the Potency result was “inactive”.
`COc1ccc(CN(CCN(C)C)c2ccccn2)cc1`: the Potency entry was “inactive”.
On the same count and under the same terms, the result for `O=c1[nH]c(=O)n([C@H]2C[C@H](O)[C@@H](CO)O2)cc1Br` reads “inactive”.
On the same count and under the same terms, next, `C[C@]12C=CC(=O)C=C1CC[C@H]1[C@@H]3C[C@@H](O)[C@](O)(C(=O)CO)[C@@]3(C)C[C@H](O)[C@@]12F`: “inactive”; `CNCCCN1c2ccccc2CCc2ccccc21`: “inactive”.
Take `CCCNC(C)C(=O)Nc1ccccc1C` (configuration not stated): the Potency result is “inactive”.
Same read-out and setting: next, `CC(N=C(NC#N)Nc1ccncc1)C(C)(C)C` (configuration not stated): “inactive”.
Same read-out and setting: the result for `CC(=O)[C@]1(O)Cc2c(O)c3c(c(O)c2[C@@H](O[C@H]2C[C@H](N)[C@H](O)[C@H](C)O2)C1)C(=O)c1ccccc1C3=O` reads 3.35 µM (active).
Regarding `NC/C=C/C(=O)O`, the Potency result was “inactive”.
Turning to `Nc1c2c(nc3ccccc13)CCCC2O` (configuration not stated), the Potency result was “inactive”.
Consider `OCCN1CCN(CCCN2c3ccccc3C=Cc3ccccc32)CC1`, for which the Potency entry is “inactive”.
On to `Cc1cccc(C)c1NC(=O)C(C)N` (configuration not stated), for which the Potency entry is “inactive”.
On the same count and under the same terms, the result for `CCNC(=O)N1CCN(CCCC(c2ccc(F)cc2)c2ccc(F)cc2)CC1` reads “inactive”; that for `C[C@]12CCC(=O)C=C1CC[C@@H]1[C@@H]2C(=O)C[C@@]2(C)[C@H]1CC[C@]2(O)C(=O)CO`, “inactive”.
For the compound `COc1cc(Cc2cnc(N)nc2N)cc(OC)c1OC`, the Potency entry was “inactive”.
Regarding `CN(C)C/C=C(/c1ccc(Br)cc1)c1cccnc1`, the Potency result was “inactive”.
On to `O=C1CC2(CCCC2)CC(=O)N1CCCCN1CCN(c2ncccn2)CC1`, for which the Potency entry was “inactive”.
As to `Cc1nnc(SCC2=C(C(=O)O)N3C(=O)[C@@H](NC(=O)Cn4cnnn4)[C@H]3SC2)s1`, the Potency result is “inactive”.
On to `CN/C(=C\[N+](=O)[O-])NCCSCc1ccc(CN(C)C)o1`, for which the Potency result was “inactive”.
Regarding `CC1=NS(=O)(=O)c2cc(Cl)ccc2N1`, the Potency result is “inactive”.
The same measure, in the same setting: the result for `O=C(O)CCCCCCCC(=O)O` reads “inactive”; that for `CCN(CC)CC(=O)Nc1c(C)cccc1C`, “inactive”.
On the same count and under the same terms, the result for `NC1=NCC2c3ccccc3Cc3ccccc3N12` (configuration not stated) reads “inactive”; that for `Cc1scc2c1N(C(=O)CN1CCN(C)CC1)c1ccccc1NC2=O`, “inactive”; that for `CCCOc1ccccc1-c1nc2n[nH]nc2c(=O)[nH]1`, “inactive”.
Still for that read-out and setting: the result for `CN(C)CCOC(=O)COc1ccc(Cl)cc1` reads “inactive”.

The nature of another assay: qHTS of pediatric cancer cell lines to identify multiple opportunities for drug repurposing: Primary screen for SK-N-SH cells (AID 1347098).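 For activity change, negative = cytotoxic: DMSO served as neutral control and bortezomib at 2.3 µM as positive control.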 Note: nearly all actives have a fitted effect of over 65% in size. Note: potency is the fitted concentration of half-maximal effect. To be noted: SK-N-SH viability, CellTiter-Glo luminescence, 48 h; series mostly up to 57 µM. The procedure, abridged: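 Cells (500-1,000/well) rested 5 h, then received compounds for 48 h; metabolically active cells were measured by CellTiter-Glo luminescence. Final concentrations spanned up to 46 µM (MIPE, 11-point) or 0.59 nM-46 µM (NPC, 8-point) in primary screens, 11-point in follow-ups.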
As for `NC(Cc1ccc(Cl)cc1)C(=O)O` (configuration not stated), the activity change, negative = cytotoxic was -6.57% [at 0.741 µM] (inactive).
As to `CCCCCN(CCCCC)C(=O)C(CCC(=O)O)NC(=O)c1ccc(Cl)c(Cl)c1` (configuration not stated), the Potency entry was “inactive”.
The same measure, in the same setting: next, `CCN(CC)CCOCCOC(=O)C1(c2ccccc2)CCCC1`: “inactive”.
Take `CSc1ccc(C(=O)c2[nH]c(=O)[nH]c2C)cc1`: the Potency entry was “inactive”.
Consider `CCn1cc(C(=O)O)c(=O)c2cc3c(cc21)OCO3`, for which the Potency entry is “inactive”.
In the case of `CC(C)(C)NCC(O)c1cc(O)cc(O)c1` (configuration not stated), the Potency result is “inactive”.
Regarding `CN(C)C(=O)Oc1cccc([N+](C)(C)C)c1`, the Potency result was “inactive”.
On to `COc1ccc(CN(CCN(C)C)c2ccccn2)cc1`, for which the Potency entry is “inactive”.
For `C[C@]12C=CC(=O)C=C1CC[C@H]1[C@@H]3C[C@@H](O)[C@](O)(C(=O)CO)[C@@]3(C)C[C@H](O)[C@@]12F`, the Potency entry is “inactive”.
As to `CNCCCN1c2ccccc2CCc2ccccc21`, the Potency is 30.7 µM (active).
For `CCCNC(C)C(=O)Nc1ccccc1C` (configuration not stated), the Potency result is “inactive”.
Turning to `CC(=O)[C@]1(O)Cc2c(O)c3c(c(O)c2[C@@H](O[C@H]2C[C@H](N)[C@H](O)[C@H](C)O2)C1)C(=O)c1ccccc1C3=O`, the Potency was 0.433 µM (active).
With `Nc1c2c(nc3ccccc13)CCCC2O` (configuration not stated), the Potency entry is “inactive”.
Same read-out and setting: next, `Cc1cccc(C)c1NC(=O)C(C)N` (configuration not stated): “inactive”; `CCNC(=O)N1CCN(CCCC(c2ccc(F)cc2)c2ccc(F)cc2)CC1`: 30.7 µM (active).
Take `C[C@]12CCC(=O)C=C1CC[C@@H]1[C@@H]2C(=O)C[C@@]2(C)[C@H]1CC[C@]2(O)C(=O)CO`: the Potency entry is “inactive”.
With `COc1cc(Cc2cnc(N)nc2N)cc(OC)c1OC`, the Potency entry was “inactive”.
Still for that read-out and setting: the result for `CN(C)C/C=C(/c1ccc(Br)cc1)c1cccnc1` reads “inactive”; that for `O=C1CC2(CCCC2)CC(=O)N1CCCCN1CCN(c2ncccn2)CC1`, “inactive”.
On to `Cc1nnc(SCC2=C(C(=O)O)N3C(=O)[C@@H](NC(=O)Cn4cnnn4)[C@H]3SC2)s1`, for which the Potency entry is “inactive”.
In the case of `CN/C(=C\[N+](=O)[O-])NCCSCc1ccc(CN(C)C)o1`, the Potency result was “inactive”.
In the case of `CC1=NS(=O)(=O)c2cc(Cl)ccc2N1`, the Potency result was “inactive”.
The same measure, in the same setting: the result for `O=C(O)CCCCCCCC(=O)O` reads “inactive”.
Consider `Cc1scc2c1N(C(=O)CN1CCN(C)CC1)c1ccccc1NC2=O`, for which the Potency entry was “inactive”.
On to `CCCOc1ccccc1-c1nc2n[nH]nc2c(=O)[nH]1`, for which the Potency entry was “inactive”.
For the compound `CN(C)CCOC(=O)COc1ccc(Cl)cc1`, the Potency entry was “inactive”.
